# Results as given in the supplement of paper PMC10338343.
# ± gives the standard deviation.
# Test system: MILI (PIWIL2) piRISC loaded with L1MC piRNA (26 nt)
# Experiment: pre-steady-state target cleavage rate (min^-1); guide: L1MC piRNA 5'p-UAACUAAAUACUAUGCAAGCUGUAGG; higher = faster piRNA-guided slicing of the target
# Settings: auxiliary factor: 500 nM mouse GTSF1
# Outline: (§1)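 The method was Cleave-'n-Seq, in which uncleaved targets from a transcribed, DNA-blocked target RNA library were sequenced after exposure to active affinity-purified piRISC carrying one synthetic guide, with or without GTSF1 partner protein. Reactions contained 0.1 nM library, 1 nM piRISC and, where present, 500 nM GTSF1 in HEPES–potassium acetate buffer at 33 °C for 0–8 or 0–960 min. Reads were normalised to depth and to weakly complementary targets, three trials were pooled, and k3 was capped at 0.0001 min^-1. The pre-steady-state cleavage rate came from a burst-and-steady-state fit.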
row,Sequence,pre-steady-state target cleavage rate
1,UCCUGCUACAGCUUGCACUAGUAUUUAGUUA,0.0609 ± 0.015
2,UCCUGCUACAGCUUGCAUAGUAUAUUGUUA,0.187 ± 0.036
3,UCCUCCAACAGCUUGCAUAGUAUUUUCAAA,0.0817 ± 0.015
4,UCCUCCUACAGCUUGCACUAGUAUUUAGUUA,0.0877 ± 0.019

# Test system: EfPiwi piRISC loaded with L1MC piRNA (26 nt)
# Experiment: pre-steady-state target cleavage rate (min^-1); auxiliary factor: 500 nM Ephydatia muelleri Gtsf1; guide: L1MC piRNA 5'p-UAACUAAAUACUAUGCAAGCUGUAGG; MIWI and MILI are mouse PIWI proteins and EfPiwi is from a freshwater sponge; tags in brackets are library labels; higher = faster piRNA-guided slicing of the target
# Settings: not given
# Outline: as §1
row,Sequence,pre-steady-state target cleavage rate
1,UCCUGGAUGAGCUUGCAUAGUAAUUUAGUUA,0.00357 ± 0.0029
2,UCCUGGAACAGCUUGCUUAGUAUAUAGUUA,0.0104 ± 0.0048
3,UCCUGGAACAGCUUGCAUAGUAUUUGGUUA,0.00496 ± 0.002
4,UCCUGGAUGUCGAACGUAAGUAUUUGGUUA,< 0.0001
5,UCCUGGAUGAGCUGCAUAGUAUUUAGUUA,0.00786 ± 0.0028
6,UCCUGGAUGUCGAACGUAUCUAUGUAGUUA,< 0.0001
7,UCCUCCUACAGCUUGCAUAGUAUUCUAGUUA,0.00344 ± 0.0019
8,UCCUGCUACAGCUUGCACUAGUAUUUAGUUA,0.00557 ± 0.0023
9,UCCUGGAUGUCGAACGUAAUUAUUUAGUUA,< 0.0001
10,UCCUGCUACAGCUUGCAUAGUAUAUUGUUA,0.00351 ± 0.0021
11,UCCUCCUACAGCUUGCAUAGUAUUUGGUUA,0.00583 ± 0.0021
12,UCCUGGUACAGCUUCCAUAGUAUUUAGAUA,0.00221 ± 0.0016
13,UCCUGGAUGUGCUUGCAUAGUAUUUACUAA,0.146 ± 0.073
14,UCCUGGAUCAGCUUGCAUAGUAUUUGUUA,0.00326 ± 0.0029
15,UCCUGCUACAGCAUUGCAUAGUAUUUAGUUA,0.00946 ± 0.0029
16,UCCUGGAUGUCGAACCAUAGUAUUAAGUUA,< 0.0001
17,UCCUGGAUGUGCUUGCAUACUAUUUAGUUA,0.0112 ± 0.0036
18,UCCUGGUACAUCUUGCAUAGUAUUUAGUUA,0.0254 ± 0.01
19,UCCUGGUACUGGUUGCAUAGUAUUUAGUUA,0.0054 ± 0.0031
20,UCCUGGAUGUCCUUGCAUAGUAUUUAGUUC [g2:g19:cont:t1C],0.00867 ± 0.0028

row,Sequence,pre-steady-state target cleavage rate
1,UCCUCCUACAGACUUGCAUAGUAUUUAGUUA,0.017 ± 0.006
2,UCCUGCUUCAGCUUGCAUAGUAUAUAGUUA,0.00887 ± 0.0035
3,UCCUCCAACAGCUUGCAUAGUAUUUUCAAA,0.00396 ± 0.0027
4,UCCUGGAUGUCGAAGCUUAGUAUUUACUUA,< 0.0001
5,UCCUGCUACAGCUUGCAUAGUAUUUGGUUA,0.00556 ± 0.0012
6,UCCUCCUACUCGUUGCAUAGUAUUUAGAAA,0.004 ± 0.0035
7,UCCUGGAUGUCGUUGCAUAGAUAAAUCAAA [g11:g18:cont:t1A],< 0.0001
8,UCCUGGAUCAGCUUGCAAAGUAUUUAGUUA,0.0218 ± 0.0057
9,UCCUGGAACAGCUUCCAUAGUAUUUAGAUA,0.00228 ± 0.0017
10,UCCUCCUUGAGCUUGCAUAGUAUUUUCAAA,0.00265 ± 0.0021
11,UCCUCCUACUGCAUGCAUAGUAUUUAGUUA,0.0706 ± 0.019
12,UCCUGGAUGUCGAACGUCAGUAUUUAGUUA,< 0.0001
13,UCCUGGAUCUGCUUGCAUACUAUUUAGUUA,0.00859 ± 0.0023
14,UCCUGCUACAGCAUGCUUAGUAUUUAGUUA,0.0122 ± 0.0038
15,UCCUGGAUGUCGAACGUAAGUAUUUCAGUUA,< 0.0001
16,UCCUCCUACAGCUUGCACUAGUAUUUAGUUA,0.0137 ± 0.0056
17,UCCUGGAUGUCGUUGCAAACUAUUUAGUUA,< 0.0001
18,UCCUGGAUGAGCUUGCAUACUAUUUAGAUA,0.00231 ± 0.0021
19,UCCUCCAACAGCUUGCAUAGUUUUUAGUUA,0.0119 ± 0.0041
20,UCCUGGAUGUCGAACCAUAGUAUUUCGUUA,< 0.0001
